# Results from PubChem BioAssay (NCI).
# Several values for one entry are separate records, joined by “and”; a condition that tells them apart may be missing. Equal values may be shown once. This is part of a sample that, as a whole, favours compounds with a hit. Of some 83,000 tested, about 20% had one in any assay.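 How to read the values: 0–100, growth inhibition (40 = 60% inhibited); 0, no net growth; -100 to 0, cell death (-40 = 40% of starting cells died; -100 = all dead).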 Activity calls are given as the source filed them. The calls were made as follows: active = growth percent below 10; inactive = the rest.
# System: MDA-MB-468 breast
# Test: NCI-60 one-dose screen, 48 h (100 = growth as untreated, 0 = no growth, -100 = all killed)
# Details: 10 µM unless noted
row,SMILES,growth
1,Cc1cc(N(CCCNc2ccnc3cc(Cl)ccc23)Cc2ccco2)nc(N2CCOCC2)n1,80.3% (inactive)
2,CCN1CCN(CCNc2nccc(-c3c(-c4cccc(O)c4)nc4sccn34)n2)S1(=O)=O,86.7% (inactive) and 81.1% (inactive)
3,COc1ccc(Oc2nc(Nc3ccc(N4CCOCC4)cc3)ncc2NC(=O)c2cccc(C(F)(F)F)c2)cc1,93% (inactive)
4,Cc1ccc(NC(=S)NNC(=S)NNc2ccccc2)cc1C,99.6% (inactive)
5,Cl[C@@H]1CCO[C@H](c2cc3ccccc3c3ccccc23)C1,93.4% (inactive)
6,N#Cc1c(-c2ccc(C(F)(F)F)cc2)c(F)c(NCCC2CCC(O)C2)n2c1nc1ccccc12 (stereo not drawn),64.2% (inactive)
7,Cc1c(C(=O)/C=C/c2ccc(Cl)cc2)nnn1-c1ccc2oc(=O)ccc2c1,85.9% (inactive)
8,CC1(C)CC[C@]23CC[C@]4(C)[C@H](CC[C@@H]5[C@@]6(C)CC[C@H](NCO)C(C)(C)[C@@H]6CC[C@]54C)[C@H]2[C@H]1OC3,-56.6% (active)
9,C/C(Nc1ccc(Cl)c(Cl)c1)=C1\CCOC1=O,70.5% (inactive)
10,Cc1ccc(CNc2c3ccccc3nc3cc(NC(=O)CCN4CCCC4)ccc23)cc1,-29.3% (active)
11,C[C@@H]1OCC2(CCN(c3cnc(C(=O)Nc4cc(F)cc5cccnc45)cn3)CC2)[C@@H]1N,1.07% (active)
12,Nc1c(C(=O)Nc2ccccc2Cl)sc2nc3c(cc12)CCCCCC3,-1.41% (active)
13,COc1ccc(C(=O)C(CN(C)C)c2ccccc2)cc1 (stereo not drawn),-58.5% (active)
